A short description of experiment [1]: Cell Viability - SH-SY5Y (AID 544; active = well fitted curve in the direction sought with a large enough effect; an effect the other way counts as inactive or inconclusive;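 also: cells exposed to compound for 40 hours; 0% = DMSO alone and -100% = 100 µM tamoxifen; nearly all actives have a fitted effect of over 55% in size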). The settings on record: SH-SY5Y neuroblastoma cell viability; viability change, negative = cytotoxic: at 92.2 µM (top of the series). A digest of the protocol:
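SH-SY5Y human neuroblastoma cells (1500/well) incubated 5 h, then compound-treated 40 h at 37 °C in complete medium. Viability read as intracellular ATP by CellTiter-Glo luminescence after 20 min; AC50 from Hill-equation fits of qHTS concentration-response.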

A short description of experiment [2]: Cellular Toxicity (caspase-3) N2a (AID 665; active = well fitted curve in the direction sought with a large enough effect; an effect the other way counts as inactive or inconclusive;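 also: compound exposure lasted 16 h at 37 °C before readout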). The conditions noted are these: N2a cells, luminescence, normalized: DMSO 0%, 10 µM staurosporine 100%; at 92.2 µM (top of the series). The gist of the method: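 Mouse N2a neuroblastoma cells, 1500 per well, treated 16 h at 37 °C in complete medium; caspase-3/7 activity by Caspase-Glo luminescence after 1 h. Normalized to DMSO and 10 uM staurosporine; AC50 from Hill fits.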

Experiment [3] in a line: Cell Viability - LYMP1-003 - Assay at 40 hr (AID 964; active = well fitted curve in the direction sought with a large enough effect; an effect the other way counts as inactive or inconclusive; also: % is scaled to controls: 0 for no effect and ±100 for the full control effect; nearly all actives have a fitted effect of over 60% in size). The gist of the method:
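LYMP1-003 human lymphoblastoid cells, 2500/well, preincubated 5 h at 37 C, then treated with compound for 40 h at 37 C. Intracellular ATP read by CellTiter-Glo luminescence after 30 min at room temperature; AC50 from Hill-equation fits.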

Experiment [4] is described as follows: Cell Viability - LYMP2-017 (AID 972; active = well fitted curve in the direction sought with a large enough effect; an effect the other way counts as inactive or inconclusive; also: nearly all actives have a fitted effect of over 55% in size; also: potency is read from the fitted curve at half-maximal effect). A digest of the protocol: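 LYMP2-017 human lymphoblastoid cells (2500/well) settled 5 hr at 37 C, then exposed to compound 24 hr at 37 C in complete medium. Viability taken as intracellular ATP by CellTiter-Glo luminescence after 30 min at RT; AC50 from Hill fits.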
Experiment [5] can be described thus: qHTS Assay for Identification of Small Molecule Inducers of Hypoxia Response (AID 2120; active = well fitted curve in the direction sought with a large enough effect in the signal ratio, with a control signal flat, not every such curve was filed as active; the % refers to the signal ratio; also: 0% is about no effect). A digest of the protocol: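 HRE-bla ME-180 cells in Opti-MEM with 0.5% dialyzed FBS, pre-plated 4-5 h, then compound titration for 17 h at 37 degrees Celsius. CCF4 loaded 2.5 h at room temperature; 460/530 nm ratio gave %Activity and AC50 for induction.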
A general note: Quantitative high-throughput screening tests each substance at several concentrations.

A short description of experiment [6]: qHTS assay for small molecule antagonists of peroxisome proliferator-activated receptor delta signaling (AID 588535).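 Also: cells co-treated with a PPAR-delta agonist as stimulator during compound exposure.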 The conditions noted are these: HEK293T PPARd-UAS-bla, beta-lactamase FRET ratio, 18 h; 460 nm channel. A digest of the protocol:
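Reporter: UAS-bla under PPAR-delta response element, HEK293T host. Medium: 2% charcoal/dextran FBS. Dosing: titration, 18 hrs, 37 C. Detection: CCF4, 2 hrs RT, 405 ex/460 and 530 em.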

Experiment [7] has as its target Vitamin D3 receptor (Homo sapiens) (UniProt P11473). As to the kind of experiment: qHTS assay for small molecule antagonists of vitamin D receptor signaling (AID 588541).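 Also: receptor activated by calcitriol during compound treatment; % is scaled to controls: 0 for no effect and ±100 for the full control effect.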 The gist of the method: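 VDR-UAS-bla HEK293T cells (2000/well, 2% charcoal-stripped FBS) were treated with titrated compounds plus 1-alpha,25-dihydroxyvitamin D3 (50 nM or 3 nM final) for 16 h at 37 C. CCF4 beta-lactamase fluorescence was read; Hill fits gave IC50.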

Experiment [8] has the same target. As to the kind of experiment: qHTS assay for small molecule agonists of vitamin D receptor signaling (AID 588543).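 Also: 0% = DMSO basal and 100% = reference agonist control.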 A digest of the protocol:
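β-lactamase reporter, VDR-UAS-bla HEK293T, agonist mode. Cells plated 5 h at 37 °C, compound titration 16 h at 37 °C, CCF4 dye 2 h RT, ratio 460/530 nm. Hill fit → EC50, efficacy vs 50 nM 1α,25-(OH)2D3.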

Experiment [9] has as its target Retinoic acid receptor RXR-alpha (Homo sapiens) (UniProt P19793). In words: qHTS assay for small molecule antagonists of retinoid X receptor alpha signaling (AID 588546; active = well fitted inhibition curve with a large enough effect in the signal ratio, with a control signal flat, not every such curve was filed as active; the % refers to the signal ratio; also: % is scaled to controls: 0 for no effect and ±100 for the full control effect). The conditions noted are these: HEK293T RXRa-UAS-bla, beta-lactamase ratio, antagonist mode. The gist of the method: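 Beta-lactamase reporter inhibition, read as CCF4 fluorescence ratio (ex 405, em 460/530 nm) after 2 h at RT. HEK293T UAS-bla cells, 2500/well, were stimulated with 9-cis-RA at 500 or 100 nM final alongside test compound for 18 h at 37 C.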

A short description of experiment [10]: qHTS assay for small molecule agonists of the antioxidant response element (ARE) signaling pathway (AID 651741; active = well fitted activation curve with a large enough effect in the signal ratio; the % refers to the signal ratio; also: % of control where 0% means no effect). A digest of the protocol:
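Compounds in DMSO are pinned onto HepG2 ARE-bla cells (2,000/well) that were preincubated 5 h; plates stay 16 h at 37 C, then beta-lactamase activity is detected with LiveBLAzer B/G substrate by fluorescence.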

Experiment [11] is described as follows: qHTS assay for small molecule activators of the nuclear factor-kappa B (NF-kB) signaling pathway (AID 651749; active = well fitted activation curve with a large enough effect in the signal ratio; the % refers to the signal ratio; also: potency is read from the fitted curve at half-maximal effect; as to activation: % of control where 0% means no effect). The conditions noted are these: NF-kB-bla ME-180 cells, beta-lactamase FRET ratio, 16 h; activation: stronger effect = higher value. The gist of the method: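 Screening used 2,000 ME-180 reporter cells per well exposed to pinned compound (23 nL) or DMSO; after 16 hr at 37C, beta-lactamase expression under NF-kB control was assessed through FRET.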

A short description of experiment [12]: qHTS assay for small molecule activators of the human pregnane X receptor (PXR) signaling pathway (AID 720659; call rule not given here; also: 0% is about no effect).
A short description of experiment [13]: Cell Viability - LYMP2-009 (AID 968; active = well fitted curve in the direction sought with a large enough effect; an effect the other way counts as inactive or inconclusive;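 also: 0% = DMSO alone and the full-kill end = tetraoctylammonium bromide at 92 µM; nearly all actives have a fitted effect of over 55% in size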).
For experiment [14], the target named is Thyroid hormone receptor beta (Homo sapiens) (UniProt P10828). In words: qHTS assay for small molecule agonists of thyroid hormone receptor beta signaling (AID 588545).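 Also: 0% = DMSO only and 100% = 10 nM T3.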 The gist of the method:
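Beta-lactamase reporter activity under TR response element control is measured in HEK 293 cells after 18 hrs compound exposure. Signal is ratiometric CCF4 fluorescence, 460/530 nm.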

The nature of experiment [15]: qHTS assay for small molecule disruptors of the mitochondrial membrane potential - 5 hr assay (AID 651755). Also: % is scaled to controls: 0 for no effect and ±100 for the full control effect; nearly all actives have a fitted effect of over 40% in size. The gist of the method: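 HepG2 cells, attached overnight at 37C, were exposed to compound or DMSO for 5 hr at 37C, 5% CO2. Mito-MPS dye was then added for 30 min, and fluorescence read at 490/535 nm (monomers) and 540/590 nm (aggregates).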
The nature of experiment [16]: qHTS assay for small molecule agonists of the antioxidant response element (ARE) signaling pathway measured by Nrf2-dependant transcriptional activity - cell viability counter screen (AID 720653; active = well fitted curve in the direction sought with a large enough effect in the repeat runs; an effect the other way counts as inactive or inconclusive; also: % is scaled to controls: 0 for no effect and ±100 for the full control effect). The conditions noted are these: ARE-bla HepG2 viability, CellTiter-Glo ATP luminescence, 16 h; stronger effect = lower value. The gist of the method: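 ARE-bla HepG2 cells (2,000/well) rested 5 hrs at 37C/5% CO2, then exposed to compounds in DMSO for 16 hrs. Viability was read in the same wells as intracellular ATP by luminescence, 30 min at room temperature after reagent addition.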

Experiment [17] has as its target Bile acid receptor (Homo sapiens) (UniProt Q96RI1). As to the kind of experiment: qHTS assay for small molecule antagonists of farnesoid X receptor signaling (AID 588526). Also: % is scaled to controls: 0 for no effect and ±100 for the full control effect. The gist of the method:
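Concentration-response titrations were fitted to the Hill equation for half-maximal inhibition and maximal response, with data normalised to 50 uM chenodeoxycholic acid and DMSO control wells. Cells: FXR-UAS-bla HEK293T, dialyzed FBS.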

The target is the same in experiment [18]. In words: qHTS assay for small molecule agonists of farnesoid X receptor signaling (AID 588527).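 Also: 0% = vehicle basal and 100% = reference agonist.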 The conditions noted are these: HEK293T FXR-UAS-bla, beta-lactamase ratio, 16 h; stronger effect = higher value. A digest of the protocol:
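Agonist-mode beta-lactamase reporter in GeneBLAzer FXR-UAS-bla HEK293T cells, titration up to 92 uM, 16 h exposure at 37 C, CCF4 fluorescence. Response scaled to DMSO (0%) and 100 uM chenodeoxycholic acid (100%), then Hill-fitted for EC50 and efficacy.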

The nature of experiment [19]: Cell Viability - BJ (AID 421).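 Also: potency is read from the fitted curve at half-maximal effect; cells exposed to compound for 40 hours at 37 °C before readout.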 The conditions noted are these: BJ fibroblast viability, qHTS. A digest of the protocol:
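Cytotoxicity as drop in intracellular ATP (CellTiter-Glo, 20 min RT) after 40 hr compound exposure of BJ fibroblasts at 37 °C. Titrations scaled between DMSO and 100 uM tamoxifen, Hill-fitted for AC50.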

Structures are written as SMILES. Values joined by “and” are separate entries in the source; they are usually repeats but may differ in a detail not shown here. Equal entries are not always repeated. Results filed as inconclusive are left out. A structure can be active in one record and inactive in another. Active and inactive are the calls of the source. Unless noted, calls follow the shape of the full dose curve.

Chain of Vitamin D3 receptor (Homo sapiens) (P11473 whole entry, looked up): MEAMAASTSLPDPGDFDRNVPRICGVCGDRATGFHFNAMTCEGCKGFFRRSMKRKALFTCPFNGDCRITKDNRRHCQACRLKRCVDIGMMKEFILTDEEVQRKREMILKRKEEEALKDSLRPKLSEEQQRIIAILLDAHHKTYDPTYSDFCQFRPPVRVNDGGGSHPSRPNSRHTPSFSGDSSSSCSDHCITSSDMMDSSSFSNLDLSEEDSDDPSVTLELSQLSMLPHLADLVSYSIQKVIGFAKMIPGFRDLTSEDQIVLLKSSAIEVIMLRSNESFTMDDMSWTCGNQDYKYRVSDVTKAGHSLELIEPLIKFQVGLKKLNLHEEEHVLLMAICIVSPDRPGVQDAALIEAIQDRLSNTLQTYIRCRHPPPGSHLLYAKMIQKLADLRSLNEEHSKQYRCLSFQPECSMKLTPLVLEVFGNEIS
Chain of Retinoic acid receptor RXR-alpha (Homo sapiens) (P19793 whole entry, looked up): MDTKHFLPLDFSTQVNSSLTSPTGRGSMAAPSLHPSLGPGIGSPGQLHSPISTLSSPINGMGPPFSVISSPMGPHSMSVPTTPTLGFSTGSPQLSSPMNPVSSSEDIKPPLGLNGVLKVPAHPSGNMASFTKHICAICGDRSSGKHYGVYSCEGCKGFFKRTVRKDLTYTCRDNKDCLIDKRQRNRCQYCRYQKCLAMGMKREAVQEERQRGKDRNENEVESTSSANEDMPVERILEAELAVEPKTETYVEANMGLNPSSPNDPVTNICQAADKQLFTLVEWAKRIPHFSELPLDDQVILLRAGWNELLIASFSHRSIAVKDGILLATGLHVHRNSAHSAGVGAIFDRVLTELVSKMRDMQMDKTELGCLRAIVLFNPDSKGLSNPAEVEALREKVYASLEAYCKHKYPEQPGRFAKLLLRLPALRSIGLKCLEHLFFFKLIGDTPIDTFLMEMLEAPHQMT
Chain of Bile acid receptor (Homo sapiens) (Q96RI1 whole entry, looked up): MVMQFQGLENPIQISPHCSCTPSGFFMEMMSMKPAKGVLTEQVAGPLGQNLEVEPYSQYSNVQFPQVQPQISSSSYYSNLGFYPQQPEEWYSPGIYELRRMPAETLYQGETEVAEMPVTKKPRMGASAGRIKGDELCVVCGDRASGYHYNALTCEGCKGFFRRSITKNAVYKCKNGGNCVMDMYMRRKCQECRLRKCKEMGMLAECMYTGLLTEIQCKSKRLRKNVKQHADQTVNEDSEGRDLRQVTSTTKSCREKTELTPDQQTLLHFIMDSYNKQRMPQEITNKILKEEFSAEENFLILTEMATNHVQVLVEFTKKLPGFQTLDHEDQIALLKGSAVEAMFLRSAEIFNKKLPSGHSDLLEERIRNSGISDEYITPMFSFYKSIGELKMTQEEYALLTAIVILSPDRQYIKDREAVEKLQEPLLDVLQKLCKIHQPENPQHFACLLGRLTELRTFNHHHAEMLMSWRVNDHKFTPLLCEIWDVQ
Chain of Thyroid hormone receptor beta (Homo sapiens) (P10828 whole entry, looked up): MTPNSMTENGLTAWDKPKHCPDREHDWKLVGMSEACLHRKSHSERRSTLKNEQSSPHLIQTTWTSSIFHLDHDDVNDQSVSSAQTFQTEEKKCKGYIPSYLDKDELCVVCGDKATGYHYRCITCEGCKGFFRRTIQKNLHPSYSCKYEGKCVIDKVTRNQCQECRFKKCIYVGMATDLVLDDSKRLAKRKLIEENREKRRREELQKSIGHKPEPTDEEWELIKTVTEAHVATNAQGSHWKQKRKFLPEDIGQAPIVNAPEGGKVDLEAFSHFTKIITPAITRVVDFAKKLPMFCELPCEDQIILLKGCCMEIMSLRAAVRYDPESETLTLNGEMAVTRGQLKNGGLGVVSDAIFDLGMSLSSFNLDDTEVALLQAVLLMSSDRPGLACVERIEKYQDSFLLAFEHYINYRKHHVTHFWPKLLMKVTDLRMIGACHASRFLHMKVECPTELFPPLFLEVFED

For `C=CC(N)=O`, the Potency result in [1], in experiment [3], in experiment [4] and in [10] was “inactive” each time. For the same molecule, the caspase-3 activation in [2] is -0.525% (inactive) and -0.998% (inactive). Besides, the result in experiment [5], in experiment [7], in [8] and in experiment [12] was inactive. For the same molecule, the max response in experiment [6] was 43.8% and 22.1%; in [9], 17% (inactive) and -9.44% (inactive) and -5.75% (inactive). In addition, the activation in experiment [11] is -0.549% (inactive) and 0.0148% (inactive) and 0.73% (inactive).

`Clc1nc(Cl)nc(Nc2ccccc2Cl)n1`: the Potency entry in [3], in experiment [13] and in [15] was “inactive” each time. Further, the result in experiment [7], in experiment [8] and in experiment [14] was inactive. Moreover, the max response in experiment [9] is 8.47% (inactive); in experiment [16], -2.86% (inactive) and -6.99% (inactive). Further, the Potency in experiment [11] is 25.1 µM (active). Further, the activation in [11] is 0.657% (inactive).

Turning to `Clc1ccc2ccccc2c1`, the outcome in experiment [5], in [17], in experiment [7], in [8] and in experiment [12] was inactive. Moreover, the activation in [18] is -2.62% (inactive). For the same molecule, the max response is -27.9% in experiment [6] and 4.36% (inactive) in experiment [16]. Also, the Potency entry in experiment [10] and in experiment [15] was “inactive” throughout.

Consider `CC(C)(C)OO`, for which the Potency result in experiment [3], in experiment [13], in experiment [4] and in [10] was “inactive” throughout. In experiment [6], the max response is 26.2% and -4.41%. Moreover, the outcome in experiment [7], in experiment [8] and in experiment [12] was inactive. Further, the activation in [11] was -0.974% (inactive) and 0.475% (inactive).

As to `COc1ccc(C=O)cc1OC`, the result in [5] and in [12] was inactive. Besides, the max response in experiment [9] is -9.7% (inactive) and -21.1% (inactive). In [10], the Potency entry was “inactive”.

With `CC(C)(OO)c1ccccc1`, the Potency in [4] was 50.1 µM (active). For the same molecule, the result in [5], in experiment [17], in [7], in [8], in [14] and in [12] was inactive. The activation in experiment [18] was -0.414% (inactive) and -0.341% (inactive); in experiment [11] it was -2.1% (inactive) and -0.395% (inactive). In addition, the max response was -33% in experiment [6]; 2.62% (inactive) and 5.92% (inactive) in [9]; -8.73% (inactive) and -2.9% (inactive) in [16]. In addition, the Potency result in experiment [10] is “inactive”.

Take `OCC1CO1` (stereo not drawn): in experiment [19], the Potency was > 92 µM (inactive). In addition, the Potency result in experiment [1], in experiment [4], in experiment [10] and in [15] was “inactive” each time. Also, the molecule was classed as inactive in experiment [17], in experiment [7], in [8], in experiment [14] and in [12]. The activation in experiment [18] is -2.37% (inactive) and -0.462% (inactive). The max response in [6] is -3.17% and 28.4%; in [16] it was -5.57% (inactive) and 1.53% (inactive).

For `c1nc[nH]n1`, the Potency result in [1], in experiment [3] and in experiment [13] was “inactive” each time. The molecule was classed as inactive in experiment [17], in experiment [7], in experiment [8] and in experiment [12]. Besides, the activation in [18] was 0.583% (inactive); in experiment [11], 0.14% (inactive). In addition, the max response in experiment [6] is -9.48%; in experiment [9], 5.33% (inactive).

On to `CC(C)(C)OOC(C)(C)C`, for which the Potency entry in experiment [1], in experiment [13], in experiment [4], in experiment [10] and in experiment [15] was “inactive” in each case. Besides, the molecule was classed as inactive in experiment [17], in [14] and in experiment [12]. Also, the activation in experiment [18] was -0.0913% (inactive); in experiment [11], 1.21% (inactive). The figures for the max response in [6], in experiment [9] and in experiment [16] were 29.5%, 11.6% (inactive) and -1.66% (inactive), respectively.

`NC(=S)Nc1ccccc1`: the Potency in [19] was > 92 µM (inactive). Also, the caspase-3 activation in [2] was -3.2% (inactive) and -1.82% (inactive). In addition, the Potency result in [3], in experiment [13] and in [10] was “inactive” in each case. The outcome in experiment [17], in experiment [7] and in experiment [8] was inactive. Besides, the activation was -3.05% (inactive) and -3.49% (inactive) in experiment [18]; -0.0044% (inactive) and -1.03% (inactive) and -0.459% (inactive) in experiment [11]. In addition, the max response was -9.7% and -15% in [6]; 6.2% (inactive) and -12.5% (inactive) and -20.4% (inactive) in experiment [9]; -3.66% (inactive) and 8.32% (inactive) and -3.85% (inactive) in experiment [16].

For the origin of these results see PubChem BioAssay (NCATS).
